In the supplement of paper PMC12494721:
Structures can show the parent of a compound that is named as a salt.

What was measured:
Conditions in all cases: incubation time: 27 h, anaerobic, 37 °C;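 for the amine columns active = adjusted P below 0.05 in both replicates with a change the same way and a mean fold change under 0.8 or over 1.25; inactive = the rest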
[1] = system: Clostridium sporogenes DSM 1664; assay: growth (OD595) fold change vs plate DMSO controls (fold change (ratio)); higher = more growth
How it was run: (§1)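 Anaerobic 27 h, 37 °C mGAM 96-well cultures were shaken, then read for absorbance at 595 nm. Values were blank-subtracted and corrected for compound background using 20 µM compound solutions in water. A calibration factor of 5 converted them to OD. Growth is the fold change versus the median of plate DMSO controls. Fold changes above 1.5 were set to NA, and values are the mean of 2 biological replicates.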

Escherichia coli IAI1 [2] = assay: as above
How it was run: as §1

[3] = system: Klebsiella aerogenes DSM 30053; assay: as above
How it was run: as §1

[4] = system: Ruminococcus gnavus DSM 108212; assay: as above
How it was run: as §1

[5] = system: Klebsiella aerogenes DSM 30053; assay: fold change of Histamine concentration vs plate DMSO controls (fold change (ratio)); higher = more amine produced, active = hit call of the paper (significant change in both replicates, either direction)
How it was run: (§2)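 Using LC–triple-quadrupole MS with dynamic MRM, amines were quantified against external calibration curves and corrected for drift within each batch. Samples were whole anaerobic mGAM cultures of four gut strains, grown 27 h at 37 °C from OD 0.1 before 1:1 dilution, extracted with cold acetonitrile/methanol containing 0.1% formic acid and centrifuged. Compounds were present at 20 µM final (sweeteners at 50 µM final). The numbers are fold changes versus plate DMSO controls, each the mean of 2 biological replicates.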

[6] = system: Clostridium sporogenes DSM 1664; assay: fold change of Tryptamine concentration vs plate DMSO controls (fold change (ratio)); higher = more amine produced, active = hit call of the paper (significant change in both replicates, either direction)
How it was run: as §2

[7] = system: Ruminococcus gnavus DSM 108212; assay: as above
How it was run: as §2

Escherichia coli IAI1 [8] = assay: fold change of Putrescine concentration vs plate DMSO controls (fold change (ratio)); higher = more amine produced, active = hit call of the paper (significant change in both replicates, either direction)
How it was run: as §2

[9] = system: Klebsiella aerogenes DSM 30053; assay: as above
How it was run: as §2

Escherichia coli IAI1 [10] = assay: fold change of Cadaverine concentration vs plate DMSO controls (fold change (ratio)); higher = more amine produced, active = hit call of the paper (significant change in both replicates, either direction)
How it was run: as §2

[11] = system: Klebsiella aerogenes DSM 30053; assay: as above
How it was run: as §2

[12] = system: Ruminococcus gnavus DSM 108212; assay: fold change of 2-Phenylethylamine concentration vs plate DMSO controls (fold change (ratio)); higher = more amine produced, active = hit call of the paper (significant change in both replicates, either direction)
How it was run: as §2

Row | SMILES | growth [1] | growth (Escherichia coli IAI1 [2]) | growth [3] | growth [4] | fold change of Histamine concentration [5] | fold change of Tryptamine concentration [6] | fold change of Tryptamine concentration [7] | fold change of Putrescine concentration (Escherichia coli IAI1 [8]) | fold change of Putrescine concentration [9] | fold change of Cadaverine concentration (Escherichia coli IAI1 [10]) | fold change of Cadaverine concentration [11] | fold change of 2-Phenylethylamine concentration [12]
1 | CC(C)Cc1ccc(C(C)C(=O)OCc2ccccn2)cc1 (stereo not drawn) [Ibuprofen Piconol] (20 µM) | 0.967 | 1 | 0.98 | 1.13 | 1.01 (inactive) | 1.01 (inactive) | 1.1 (inactive) | 1 (inactive) | 1.01 (inactive) | 0.983 (inactive) | 0.996 (inactive) | 1.15 (inactive)
2 | COc1c(Cl)ccc(Cl)c1C(=O)O (20 µM) | 1.05 | 1.02 | 1.03 | 1.19 | 0.99 (inactive) | 0.999 (inactive) | 0.997 (inactive) | 1.01 (inactive) | 1.01 (inactive) | 1.03 (inactive) | 1.01 (inactive) | 0.995 (inactive)
3 | CC(=O)OCC1=C(C(=O)O)N2C(=O)[C@@H](NC(=O)Cc3cccs3)[C@H]2SC1 [Cephalothin sodium salt] (20 µM) | 0 | 1.29 | 1.11 | 0.125 | 1.1 (inactive) | 0.0346 (active) | 0.0635 (active) | 1.17 (inactive) | 1.02 (inactive) | 1.62 (inactive) | 1.01 (inactive) | 0.0703 (active)
4 | CN(C)CCOC(C)(c1ccccc1)c1ccccn1 (stereo not drawn) [Doxylamine succinate] (20 µM) | 1.13 | 0.972 | 1.01 | 1.05 | 1.01 (inactive) | 0.943 (inactive) | 0.988 (inactive) | 1.01 (inactive) | 1.01 (inactive) | 0.924 (inactive) | 1 (inactive) | 0.891 (inactive)
5 | COCCCC/C(=N\OCCN)c1ccc(C(F)(F)F)cc1 [Fluvoxamine maleate] (20 µM) | 1.2 | 0.976 | 0.994 | 0.962 | 0.985 (inactive) | 1.03 (inactive) | 0.982 (inactive) | 1.02 (inactive) | 0.987 (inactive) | 0.985 (inactive) | 0.997 (inactive) | 1.02 (inactive)
6 | CCOC1O[C@H]([C@@H](COCc2ccccc2)OCc2ccccc2)[C@H](OCc2ccccc2)[C@H]1O (stereo partly drawn) [Tribenoside] (20 µM) | 0.917 | 0.959 | 0.99 | 0.972 | 1.06 (inactive) | 0.969 (inactive) | 0.966 (inactive) | 1 (inactive) | 1.03 (inactive) | 1.01 (inactive) | 0.987 (inactive) | 0.961 (inactive)
7 | CCC(Cc1c(I)cc(I)c(N)c1I)C(=O)O (stereo not drawn) [Iopanoic acid] (20 µM) | 0.989 | 1.13 | 1 | 1.05 | 0.999 (inactive) | 0.978 (inactive) | 0.879 (inactive) | 1.1 (inactive) | 0.994 (inactive) | 1.04 (inactive) | 0.985 (inactive) | 0.969 (inactive)
8 | CC1(C)S[C@@H]2[C@H](NC(=O)[C@H](NC(=O)N3CCNC3=O)c3ccccc3)C(=O)N2[C@H]1C(=O)O [Azlocillin sodium salt] (20 µM) | 0 | 0.726 | 1.16 | 0 | 0.875 (inactive) | 0.0279 (active) | 0.0374 (active) | 0.965 (inactive) | 1.07 (inactive) | 1.87 (active) | 1.02 (inactive) | 0.0385 (active)
9 | CCC(C)n1ncn(-c2ccc(N3CCN(c4ccc(OCC5COC(Cn6cncn6)(c6ccc(Cl)cc6Cl)O5)cc4)CC3)cc2)c1=O (stereo not drawn) [Itraconazole] (20 µM) | 1.03 | 0.985 | 1.03 | 0.531 | 1.13 (inactive) | 1.02 (inactive) | 1.05 (inactive) | 1.01 (inactive) | 1.03 (inactive) | 1 (inactive) | 0.995 (inactive) | 0.997 (inactive)
10 | CCOc1ccc(Cc2nccc3cc(OCC)c(OCC)cc23)cc1OCC [Ethaverine hydrochloride] (20 µM) | 0.848 | 0.99 | 0.954 | 1.05 | 1 (inactive) | 0.945 (inactive) | 0.935 (inactive) | 1.05 (inactive) | 1.01 (inactive) | 1.03 (inactive) | 0.982 (inactive) | 0.895 (inactive)
11 | CC=CC1=C(C(=O)O)N2C(=O)[C@@H](NC(=O)[C@H](N)c3ccc(O)cc3)[C@H]2SC1 [Cefprozil] (20 µM) | 0.404 | 1.01 | 0.983 | 0.5 | 1.06 (inactive) | 0.324 (active) | 0.637 (inactive) | 0.914 (inactive) | 1.02 (inactive) | 0.955 (inactive) | 1.02 (inactive) | 0.843 (inactive)
12 | C[C@@H]1CCC[C@H](C)N1NC(=O)c1ccc(Cl)c(S(N)(=O)=O)c1 [Clopamide] (20 µM) | 1.09 | 0.983 | 0.983 | 1.04 | 1.07 (inactive) | 1.07 (inactive) | 1.02 (inactive) | 0.989 (inactive) | 1.03 (inactive) | 1 (inactive) | 1.01 (inactive) | 1.03 (inactive)
13 | NCC[C@H](O)C(=O)N[C@@H]1C[C@H](N)[C@@H](O[C@H]2O[C@H](CN)[C@@H](O)[C@H](O)[C@H]2O)[C@H](O)[C@H]1O[C@H]1O[C@H](CO)[C@@H](O)[C@H](N)[C@H]1O [Amikacin hydrate] (20 µM) | 0.793 | 0.983 | 0.78 | 0.735 | 0.601 (active) | 0.812 (inactive) | 0.911 (inactive) | 1 (inactive) | 0.992 (inactive) | 0.922 (inactive) | 0.982 (inactive) | 0.972 (inactive)
14 | CC(C)(c1ccc(O)cc1)c1ccc(O)cc1 [Bisphenol A] (20 µM) | 0.972 | 1.04 | 1 | 0.996 | 1.01 (inactive) | 0.959 (inactive) | 0.976 (inactive) | 0.981 (inactive) | 0.988 (inactive) | 0.991 (inactive) | 0.985 (inactive) | 0.942 (inactive)
15 | O=C1O[C@H]([C@@H](O)CO)C(O)=C1O [Ascorbic acid] (20 µM) | 1.01 | 1.03 | 0.981 | 0.975 | 1.08 (inactive) | 1.05 (inactive) | 1.06 (inactive) | 1.01 (inactive) | 0.978 (inactive) | 1.03 (inactive) | 1.04 (inactive) | 1.03 (inactive)
16 | [S] (20 µM) | 1.07 | 0.919 | 0.964 | 0.976 | 0.924 (inactive) | 0.999 (inactive) | 1.01 (inactive) | 1.02 (inactive) | 0.962 (inactive) | 0.951 (inactive) | 1 (inactive) | 1.02 (inactive)
17 | Cc1cc2nc3ccc(=[N+](C)C)cc-3sc2cc1N [Tolonium chloride] (20 µM) | 0.823 | 0.559 | 0.55 | 0.0958 | 0.959 (inactive) | 1 (inactive) | 0.972 (inactive) | 0.979 (inactive) | 1 (inactive) | 1.05 (inactive) | 0.984 (inactive) | 0.959 (inactive)
18 | OC(CCN1CCCCC1)(c1ccccc1)C1CCCCC1 (stereo not drawn) [Trihexyphenidyl-D,L hydrochloride] (20 µM) | 1.05 | 1.11 | 1.02 | 0.865 | 0.954 (inactive) | 1.01 (inactive) | 0.874 (inactive) | 1.17 (inactive) | 0.97 (inactive) | 0.697 (inactive) | 0.984 (inactive) | 0.92 (inactive)
19 | N[C@@H](Cc1cc(I)c(Oc2ccc(O)c(I)c2)c(I)c1)C(=O)O [Liothyronine] (20 µM) | 0.986 | 0.992 | 1.03 | 1.09 | 0.981 (inactive) | 0.991 (inactive) | 0.88 (inactive) | 0.906 (inactive) | 0.99 (inactive) | 1.02 (inactive) | 0.993 (inactive) | 0.88 (inactive)
20 | Nc1ccc(C(=O)NCC(=O)O)cc1 [Aminohippuric acid] (20 µM) | 0.256 | 0.163 | 0 | 0.295 | 0.944 (inactive) | 0.982 (inactive) | 1.03 (inactive) | 1.04 (inactive) | 1.01 (inactive) | 0.988 (inactive) | 1.01 (inactive) | 1.03 (inactive)
21 | CN(C)CCOC(c1ccc(Cl)cc1)c1ccccn1 (stereo not drawn) [Carbinoxamine maleate salt] (20 µM) | 1.2 | 1.01 | 0.985 | 0.88 | 1.04 (inactive) | 0.981 (inactive) | 1.05 (inactive) | 0.966 (inactive) | 1.02 (inactive) | 0.974 (inactive) | 1 (inactive) | 1.1 (inactive)
22 | CC[C@H]1OC(=O)[C@H](C)[C@@H](O[C@H]2C[C@@](C)(OC)[C@@H](O)[C@H](C)O2)[C@H](C)[C@@H](O[C@@H]2O[C@H](C)C[C@H](N(C)C)[C@H]2O)[C@](C)(O)C[C@@H](C)[C@@H]2N[C@@H](COCCOC)O[C@H]([C@H]2C)[C@]1(C)O [Dirithromycin] (20 µM) | 0.228 | 0.961 | 0.964 | 0.419 | 0.987 (inactive) | 0.0683 (active) | 0.134 (active) | 0.956 (inactive) | 0.991 (inactive) | 0.998 (inactive) | 1.01 (inactive) | 0.146 (active)
23 | CC(COc1ccccc1)NC(C)C(O)c1ccc(O)cc1 (stereo not drawn) [Isoxsuprine hydrochloride] (20 µM) | 1.07 | 1 | 1 | 1.01 | 0.819 (inactive) | 1.05 (inactive) | 0.977 (inactive) | 1.05 (inactive) | 1 (inactive) | 0.927 (inactive) | 1.03 (inactive) | 0.966 (inactive)
24 | COc1cc(Nc2c(C#N)cnc3cc(OCCCN4CCN(C)CC4)c(OC)cc23)c(Cl)cc1Cl [Bosutinib] (20 µM) | 0.991 | 0.99 | 1.05 | 1.16 | 0.973 (inactive) | 0.96 (inactive) | 0.942 (inactive) | 1.02 (inactive) | 1 (inactive) | 1.02 (inactive) | 1.01 (inactive) | 0.989 (inactive)
